Test results published in PubChem BioAssay (NCATS).
Results filed as inconclusive are left out. Where a call stands in place of a potency, no number is given. Values without a mark were called inactive. Calls of active or inactive are those of the source. Calls follow the shape of the dose curve; as a rule, active = well fitted curve in the direction sought with a large enough effect; inconclusive = small, poorly fitted or top-dose-only effect, or another doubt; inactive = no such curve, though single readings can be large; an effect the other way counts as inactive or inconclusive.

Assays:
Es-2 = test: Primary qHTS to identify gynecologic anti-cancer compounds using libraries of approved drugs and bioactive compounds (AID 1345084); conditions: Gynecologic cancer cell panel viability, ATPlite luminescence, 48 h; series mostly up to 57.5 µM; also: nearly all actives have a fitted effect of over 55% in size
Procedure, shortened: (§1)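 In this quantitative HTS, cell killing is estimated from loss of ATP-dependent luciferase light. Cells see five compound concentrations over a 48 h exposure.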

HeLa = test: as above; conditions: Gynecologic cancer cell panel viability, ATPlite luminescence, 48 h; series mostly up to 57.5 µM
Procedure, shortened: as §1

PA-1 = test: as above; conditions: Gynecologic cancer cell panel viability, ATPlite luminescence, 48 h; series mostly up to 57.5 µM
Procedure, shortened: as §1

SKOV3 = test: as above; conditions: Gynecologic cancer cell panel viability, ATPlite luminescence, 48 h; series mostly up to 57.5 µM
Procedure, shortened: as §1

CASKI = test: as above; conditions: Gynecologic cancer cell panel viability, ATPlite luminescence, 48 h; series mostly up to 57.5 µM
Procedure, shortened: as §1

JEG-3 = test: as above; conditions: Gynecologic cancer cell panel viability, ATPlite luminescence, 48 h; series mostly up to 57.5 µM
Procedure, shortened: as §1

Tov112D = test: as above; conditions: Gynecologic cancer cell panel viability, ATPlite luminescence, 48 h; series mostly up to 57.5 µM
Procedure, shortened: as §1

Tov-21-G = test: as above; conditions: Gynecologic cancer cell panel viability, ATPlite luminescence, 48 h; series mostly up to 57.5 µM
Procedure, shortened: as §1

OV90 = test: as above; conditions: Gynecologic cancer cell panel viability, ATPlite luminescence, 48 h; series mostly up to 57.5 µM
Procedure, shortened: as §1

Hek293T = test: as above; conditions: Gynecologic cancer cell panel viability, ATPlite luminescence, 48 h, control line for the selectivity index; series mostly up to 57.5 µM
Procedure, shortened: as §1

[1] = qHTS assay to identify inhibitors of the type 1 interferon - major histocompatibility complex class I in skeletal muscle: Counter screen cell viability and HiBit confirmation (AID 1347412); conditions: iHSKM muscle cells + IFN-b, HiBiT or CellTiter-Glo, 24 h; also: nearly all actives have a fitted effect of over 60% in size
Procedure, shortened: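 Luminescence read-out: Nano-Glo HiBiT lytic signal from C-terminally HiBiT-tagged HLA-B in CRISPR-edited human myoblasts, plus CellTiter Glo ATP as viability counter screen. IFN-beta 4.0 ng/ml; 24 hrs treatment at 37 C, 5% CO2.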

[2] = Drug repurposing screens with cells derived from glioblastoma tumor samples (AID 1345199); conditions: GBM patient neurospheres viability, ATP luminescence, 48 h; also: nearly all actives have a fitted effect of over 40% in size
Procedure, shortened: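 Four patient lines of CD133+ GBM neurospheres were screened at several concentrations; hits were retested in those lines plus three slower-growing GBM lines, using 48-hour treatment and ATP-based viability.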
Potency is read from the fitted curve at half-maximal effect.

Compound: O=C(Nc1ccnc(NC(=O)C2CC2)c1)c1c(Cl)cccc1Cl
- Potency (Es-2): 22.4 µM (active)
- Potency (HeLa): 17.8 µM (active)
- Potency (PA-1): 15.8 µM (active)
- Potency (SKOV3): inactive

Compound: COc1cc(CCc2cc(NC(=O)c3ccc(N4CC(C)NC(C)C4)cc3)n[nH]2)cc(OC)c1 (centres undefined)
- Potency (CASKI): inactive
- Potency (JEG-3): inactive
- Potency (Tov112D): inactive

Compound: COc1cc(-n2cnc3cc(-c4ccc(Cl)cc4)sc3c2=O)ccc1OCCN1CCCC1
- Potency (HeLa): inactive
- Potency (JEG-3): inactive
- Potency (PA-1): 22.4 µM (active)
- Potency (Tov-21-G): inactive

Compound: COc1cc([C@H]2O[C@H](c3cc(OC)c4c(c3)OCO4)[C@H](C)[C@H]2C)cc(OC)c1OC
- Potency (CASKI): inactive
- Potency (HeLa): inactive
- Potency (JEG-3): inactive
- Potency (OV90): 8.91 µM (active)
- Potency (Tov-21-G): inactive
- Potency (Tov112D): inactive

Compound: Cc1nc2ccc(-n3ncc(C(=O)c4cc5ccccc5[nH]4)c3N)cc2[nH]1
- Potency (HeLa): 28.2 µM (active)
- Potency (Hek293T): 14.1 µM (active)
- Potency (OV90): 14.1 µM (active)
- Potency (Tov-21-G): 28.2 µM (active)

Compound: CN(C)CCCn1cc(C2=C(c3c[nH]c4ccccc34)C(=O)NC2=O)c2ccccc21
- Potency (Es-2): 28.2 µM (active)
- Potency (Hek293T): 22.4 µM (active)
- Potency (JEG-3): inactive

Compound: C=C[C@@]1(C)C=C2C(=O)C(O)=C3[C@](C)(C(=O)O)CC[C@@H]4C[C@]34[C@]2(O)C(=O)C1
- Potency (Es-2): 10 µM (active)
- Potency (HeLa): inactive
- Potency (Hek293T): 11.2 µM (active)
- Potency (PA-1): 11.2 µM (active)
- Potency (Tov-21-G): 11.2 µM (active)

Compound: CN(C)Cc1ccc(-c2cnn3c(-c4cccc(NC(=O)c5cccc(C(F)(F)F)c5)c4)ccnc23)cc1
- Potency (Es-2): inactive
- Potency (HeLa): inactive
- Potency (PA-1): inactive
- Potency (Tov-21-G): inactive
- Potency (Tov112D): inactive

Compound: CC(C)CC(=O)c1c(O)cc2c(c1O)C(CC(C)C)C1=C(O2)C(C)(C)C(=O)C(C)(C)C1=O (centres undefined)
- Potency (Es-2): inactive
- Potency (JEG-3): inactive
- Potency (OV90): inactive

Compound: COCCNCc1ccc(-c2cc3nccc(Oc4ccc(NC(=O)C5(C(=O)Nc6ccc(F)cc6)CC5)cc4F)c3s2)nc1
- Potency (Es-2): inactive
- Potency ([1]; Viability): 31.3 µM (active)

Compound: C=CC(=O)Nc1cccc(Nc2nc(Nc3ccc(OCCOC)cc3)ncc2F)c1
- Potency (HeLa): 11.2 µM (active)
- Potency (JEG-3): inactive
- Potency (PA-1): 10 µM (active)
- Potency (SKOV3): 2.82 µM (active)
- Potency (Tov112D): 4.47 µM (active)

Compound: CN1CCN(Cc2ccc(NC(=O)Cc3ccc(Oc4cc(NC(=O)C5CC5)ncn4)cc3)cc2C(F)(F)F)CC1
- Potency (Es-2): 7.94 µM (active)
- Potency (HeLa): 7.08 µM (active)
- Potency (OV90): 4.47 µM (active)
- Potency (PA-1): 5.62 µM (active)
- Potency (Tov-21-G): 6.31 µM (active)
- Potency (Tov112D): 5.62 µM (active)

Compound: O=C(CCl)Nc1cccc(NC2=NS(=O)(=O)c3ccccc32)c1
- Potency (Es-2): inactive
- Potency (JEG-3): inactive
- Potency (OV90): inactive
- Potency (Tov-21-G): inactive

Compound: Fc1ccc2[nH]ccc2c1-c1nc(N2CCOCC2)c2sc(CN3CCN(CC4CC4)CC3)cc2n1
- Potency (Es-2): inactive
- Potency (HeLa): inactive
- Potency (JEG-3): 20 µM (active)
- Potency (Tov-21-G): inactive
- Potency (Tov112D): inactive

Compound: Clc1ccc(Nc2nc3ccccc3c3nc(C4CCCCC4)[nH]c23)cc1Cl
- Potency (CASKI): inactive
- Potency (JEG-3): inactive
- Potency (SKOV3): inactive
- Potency (Tov-21-G): inactive
- Potency (Tov112D): inactive

Compound: COc1ccc(-c2ccc3c(N4CCOCC4C)nc(N4CCOCC4C)nc3n2)cc1CO (centres undefined)
- Potency (Es-2): 0.282 µM (active)
- Potency (Hek293T): 0.316 µM (active)
- Potency (JEG-3): inactive
- Potency (PA-1): 0.282 µM (active)
- Potency (Tov-21-G): 0.251 µM (active)

Compound: C=C1C(=O)OC2/C=C(/C)C3=CC(=O)C(C)(CC(OC(=O)/C(C)=C/COC(C)=O)C12)O3 (centres undefined)
- Potency (Es-2): 7.08 µM (active)
- Potency (HeLa): inactive
- Potency (OV90): inactive
- Potency (Tov-21-G): 11.2 µM (active)

Compound: Cc1ccc(NC(=O)C(C)C)cc1C1CCN(Cc2ccc(Oc3ccc(F)c(F)c3)cc2)CC1
- Potency (CASKI): inactive
- Potency (HeLa): inactive
- Potency (JEG-3): inactive
- Potency (Tov112D): inactive

Compound: CCC(C)(OC(C)=O)C(=O)O[C@H]1[C@H](OC(C)=O)[C@]2(CO)[C@H](O)[C@H](O)[C@]3(C)C(=CCC4[C@@]5(C)CC[C@H](O[C@@H]6O[C@H](C(=O)O)[C@@H](O)[C@H](O[C@@H]7OC[C@H](O)[C@H](O[C@@H]8OC[C@H](O)[C@H](O)[C@H]8O)[C@H]7O)[C@H]6O[C@@H]6O[C@H](CO)[C@@H](O)[C@H](O)[C@H]6O)C(C)(C)C5CC[C@]43C)[C@@H]2CC1(C)C (some centres undefined)
- activity change, negative = cytotoxicity (Es-2): -8.22% [at 6.55 µM]
- activity change, negative = cytotoxicity (HeLa): -8.59% [at 6.55 µM]
- activity change, negative = cytotoxicity (Hek293T): -17.4% [at 6.55 µM]
- activity change, negative = cytotoxicity (JEG-3): -1.81% [at 6.55 µM]
- activity change, negative = cytotoxicity (PA-1): -11.2% [at 6.55 µM]
- activity change, negative = cytotoxicity (SKOV3): -31.7% [at 6.55 µM]
- activity change, negative = cytotoxicity (Tov-21-G): -3.66% [at 6.55 µM]
- activity change, negative = cytotoxicity (Tov112D): -10.5% [at 6.55 µM]

Compound: COc1c(C)cnc(Cn2cc(C#CCC(C)(C)O)c3c(Cl)nc(N)nc32)c1C
- Potency (HeLa): inactive
- Potency (Hek293T): 0.282 µM (active)
- Potency (PA-1): 0.282 µM (active)
- Potency (SKOV3): 0.251 µM (active)

Compound: C=C1C(=O)O[C@@H]2C(OC(=O)/C(C)=C\C)/C(C)=C\C(=O)/C=C(\C)C[C@H](O)[C@@H]12 (some centres undefined)
- Potency (HeLa): inactive
- Potency (Hek293T): 11.2 µM (active)
- Potency (OV90): inactive
- Potency (PA-1): 10 µM (active)
- Potency (SKOV3): inactive
- Potency (Tov-21-G): 10 µM (active)

Compound: NCCOc1cc(C(=O)Nc2cc(OCCN)c3ccccc3n2)nc(C(=O)Nc2cc(OCCN)c3ccccc3n2)c1
- Potency (Es-2): inactive
- Potency (Hek293T): inactive
- Potency (JEG-3): inactive
- Potency (OV90): inactive
- Potency (PA-1): 7.94 µM (active)
- Potency (SKOV3): 8.91 µM (active)

Compound: CN(C)C(=O)COC(=O)c1cc(-c2ccc(C3CCNCC3)cc2)c2ccc(-c3ccc(C(F)(F)F)cc3)cc2c1
- Potency (Es-2): inactive
- Potency (Hek293T): inactive
- Potency (JEG-3): inactive

Compound: Nc1ncnc2c1c(-c1ccc(Oc3ccccc3)cc1)nn2[C@@H]1CCCNC1
- Potency (HeLa): inactive
- Potency (JEG-3): inactive
- Potency (PA-1): 25.1 µM (active)
- Potency (Tov-21-G): inactive

Compound: c1ccc(-c2cnn3cc(-c4ccc(OCCN5CCOCC5)cc4)cnc23)cc1
- Potency (CASKI): inactive
- Potency (HeLa): inactive
- Potency (JEG-3): inactive
- Potency (SKOV3): 15.8 µM (active)
- Potency (Tov-21-G): inactive

Compound: CN1CCN(c2ccc(OC(F)(F)F)c(Nc3ncc4c(n3)-c3c(c(C(N)=O)nn3CCO)CC4)c2)CC1
- Potency (HeLa): 0.224 µM (active)
- Potency (OV90): inactive
- Potency (PA-1): 0.282 µM (active)
- Potency (Tov112D): 0.316 µM (active)

Compound: Oc1cccc(C2NC(=S)Nc3cccc(F)c32)c1 (centres undefined)
- Potency (JEG-3): 22.4 µM (active)
- Potency (OV90): inactive
- Potency (Tov112D): 10 µM (active)

Compound: CC(=O)OC1[C@H]2[C@@H](C[C@@H](C)[C@@H]3C=CC(=O)[C@@]13C)OC(=O)[C@@H]2C (some centres undefined)
- Potency (OV90): inactive
- Potency (PA-1): 35.5 µM (active)

Compound: O=C(Nc1ccc(C(O)(C(F)(F)F)C(F)(F)F)cc1)c1ccc(C(F)(F)F)cc1
- Potency (JEG-3): inactive

Compound: CCCCCCCCCCCCCCCC(=O)O[C@@H]1CC(C)=C(/C=C/C(C)=C/C=C/C(C)=C/C=C/C=C(C)/C=C/C=C(C)/C=C/C2=C(C)C[C@@H](OC(=O)CCCCCCCCCCCCCCC)CC2(C)C)C(C)(C)C1
- activity, negative = cell killing ([2]; at 45.9 µM (top of the series), tumour line B): -12.7%
- Potency ([2]; tumour line A): 11.2 µM (active)

Compound: O=C(NO)c1cnc(N2CCN(S(=O)(=O)c3ccc4ccccc4c3)CC2)nc1
- Potency (OV90): 3.98 µM (active)

Compound: CC1(C)CC[C@]23CO[C@@]4(CCC5[C@@]6(C)CC[C@H](O[C@@H]7OC[C@H](O[C@@H]8O[C@H](CO)[C@@H](O)[C@H](O)[C@H]8O[C@@H]8OC[C@@H](O)[C@H](O)[C@H]8O)[C@H](O)[C@H]7O[C@@H]7O[C@H](CO)[C@@H](O)[C@H](O)[C@H]7O)[C@@](C)(CO)C6CC[C@@]5(C)[C@]4(C)C[C@H]2O)[C@@H]3C1 (some centres undefined)
- activity change, negative = cytotoxicity (HeLa): -0.159% [at 11.6 µM]
- activity change, negative = cytotoxicity (PA-1): -25.5% [at 11.6 µM]

Compound: CC1CCCC(O)CC(=O)c2c(O)cc(O)cc2CC(=O)O1 (centres undefined)
- Potency (JEG-3): inactive
- Potency (OV90): inactive
- Potency (Tov-21-G): inactive

Compound: Cc1cc2ncc(C(=O)NCC(C)(C)NCC(=O)N3CCC[C@H]3C#N)cn2n1
- Potency (OV90): inactive

Compound: COc1cccc(-c2cc(F)ccc2C2Cc3nc(N)nc(C)c3C(=O)N2)n1 (centres undefined)
- Potency (Hek293T): 0.282 µM (active)
- Potency (PA-1): 0.355 µM (active)
- Potency (Tov-21-G): 0.282 µM (active)
- Potency ([1]; HiBiT): 0.0222 µM (active)

Compound: C=C1C(=O)O[C@@H]2[C@H]3C(C)=CC(=O)C3=C(C)CC[C@@H]12
- Potency (HeLa): inactive
- Potency (Tov-21-G): 28.2 µM (active)
- Potency (Tov112D): inactive
